Screens deposited in PubChem BioAssay by NMMLSC.
An excerpt weighted towards active compounds, which were near 1.2% of everything screened.
LAP4 TOR yeast = yeast TOR pathway LAP4-GFP modulation; S. cerevisiae LAP4-GFP multiplex, flow cytometry GFP, 3 h; median GFP as percent of DMSO wells; hit rate 0.34% among 320,000; GFP response vs DMSO, % at 10 µM;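 active = GFP response vs DMSO above a set limit, about the screen mean plus 3 SD, cut at about 150% in these data; inconclusive = under 70 cell events counted for the yeast strain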
MEP2 TOR yeast = alters MEP2-GFP fluorescence in TOR pathway yeast screen; AID 2016; hit rate 0.51% among 330,000; GFP response vs DMSO, % at 10 µM; S. cerevisiae MEP2-GFP strain, flow cytometry GFP, 3 h; 100% = DMSO control level;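 active = GFP response versus DMSO above a set limit, roughly screen mean plus 3 SD, cut at about 180% in these data; inconclusive = fewer than 70 cells counted for a yeast strain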;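 note: median GFP fluorescence of the barcode-gated MEP2-GFP cells per well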
Pemphigus Ab inh = inhibitors of pemphigus antibody binding to human desmoglein-3 | binding (percent of control), % at 10 µM | AID 588358 | DSG3-coupled beads, scFv-anti-DSG3-GFP binding, flow cytometry; stronger effect = lower value | P32926 | hit rate 0.48% among 310,000;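 active = binding more than 3 SD below its plate's average and above zero; inconclusive = below that plate limit but binding exactly zero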
Target sequence (P32926 whole entry, looked up): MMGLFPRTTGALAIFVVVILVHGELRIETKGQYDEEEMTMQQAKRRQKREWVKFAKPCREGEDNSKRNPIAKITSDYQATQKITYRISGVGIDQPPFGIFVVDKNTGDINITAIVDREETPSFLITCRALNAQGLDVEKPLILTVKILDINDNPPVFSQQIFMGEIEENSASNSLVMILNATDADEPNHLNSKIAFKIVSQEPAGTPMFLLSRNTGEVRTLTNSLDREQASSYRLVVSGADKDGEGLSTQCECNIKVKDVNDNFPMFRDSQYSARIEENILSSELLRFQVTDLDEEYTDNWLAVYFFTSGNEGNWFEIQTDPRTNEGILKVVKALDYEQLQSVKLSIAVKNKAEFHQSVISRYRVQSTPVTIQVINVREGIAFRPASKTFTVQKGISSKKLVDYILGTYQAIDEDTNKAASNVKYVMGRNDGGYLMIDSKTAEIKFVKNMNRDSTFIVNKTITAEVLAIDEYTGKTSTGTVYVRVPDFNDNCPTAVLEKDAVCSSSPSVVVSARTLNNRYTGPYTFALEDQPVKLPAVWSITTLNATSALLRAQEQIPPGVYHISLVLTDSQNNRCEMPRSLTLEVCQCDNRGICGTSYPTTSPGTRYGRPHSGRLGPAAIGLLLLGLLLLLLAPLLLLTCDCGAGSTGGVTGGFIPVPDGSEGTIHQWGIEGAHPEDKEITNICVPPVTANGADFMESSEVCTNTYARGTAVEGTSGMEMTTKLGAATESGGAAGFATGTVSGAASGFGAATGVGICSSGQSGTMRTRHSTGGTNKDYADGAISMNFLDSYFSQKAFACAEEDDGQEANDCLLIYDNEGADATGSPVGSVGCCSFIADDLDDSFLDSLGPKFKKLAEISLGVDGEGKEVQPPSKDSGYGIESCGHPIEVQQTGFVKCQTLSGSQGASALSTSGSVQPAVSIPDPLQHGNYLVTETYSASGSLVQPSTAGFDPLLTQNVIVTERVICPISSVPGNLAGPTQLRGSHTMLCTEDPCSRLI
AGP1-GFP MLPCN = alters AGP1-GFP fluorescence in TOR pathway yeast screen. S. cerevisiae AGP1-GFP multiplex flow cytometry, 3 h; GFP as percent of DMSO wells. GFP response vs DMSO, % at 10 µM. hit rate 0.02% among 320,000;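 active = GFP response relative to DMSO above a set limit, near screen average plus 3 SD, cut at about 150% in these data; inconclusive = fewer than 70 cells counted for the yeast strain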;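 note: median GFP channel fluorescence of the gated AGP1 strain per well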
CIT2 TOR yeast = yeast TOR pathway CIT2-GFP modulation; S. cerevisiae CIT2-GFP strain, flow cytometry, 3 h; 100 means same as DMSO wells; AID 2029; GFP response vs DMSO, % at 10 µM; hit rate 0.065% among 320,000;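 active = GFP response relative to DMSO above a set limit, near the screen mean plus 3 SD, cut at about 150% in these data; inconclusive = Fewer than 70 cells measured for a yeast strain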;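 note: ratio of well median GFP fluorescence to mean of DMSO wells on the plate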
RPL19A TOR yeast = modulators of TOR pathway RPL19A-GFP in S. cerevisiae | hit rate 0.3% among 330,000 | AID 2025 | percent response vs DMSO, % at 10 µM | S. cerevisiae RPL19A-GFP strain, flow cytometry, 3 h; stronger effect = lower value;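 active = percent response vs DMSO below 50%; inconclusive = fewer than 70 events counted for the yeast strain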;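 note: median channel GFP fluorescence of the barcoded RPL19A-GFP strain; ratio of sample median GFP to plate DMSO average so 100% = DMSO; lower means less RPL19A-GFP as with rapamycin TOR inhibition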
Starred values were filed as active, the others as inactive; ? = inconclusive; . = not tested or not shown; [ ] = dose if it differs, or a comment.

SMILES | LAP4 TOR yeast | MEP2 TOR yeast | Pemphigus Ab inh | AGP1-GFP MLPCN | CIT2 TOR yeast | RPL19A TOR yeast
CCOc1cc2c(cc1/C=C/C(=O)O)OC(C)C2 (configuration not stated) | 89.7 | 606.8*[may fluoresce violet] | 103.8 | 27.4 | ? | 50.7
Cn1c(SCC(=O)NC2CCCCC2)nnc1-c1cc2cc(Cl)ccc2o1 | 91.0 | 92.2 | 63.6* | 87.4 | 88.8 | 91.2
O=C(Nc1ccc(S(=O)(=O)N2CCCCC2)cc1)C1CCCCC1 | 82.5 | 256.0*[may fluoresce violet] | 97.1 | 16.8 | ? | 60.7
O=C(Nc1ccccc1N1CCOCC1)c1ccc([N+](=O)[O-])o1 | 39.7 | 68.3 | 99.6 | 22.2 | 51.7 | 45.4*
O=C(Nc1ccc2c(c1)OCO2)C1CCN(c2ccc(S(=O)(=O)N3CCOCC3)cc2)CC1 | 101.3 | 106.3 | 66.2* | 107.0 | 107.8 | 100.6
Cc1ccc(C2=N/C(=C/c3cccs3)C(=O)N2Nc2ccccc2)cc1 | 123.1 | 92.1 | 89.8 | 99.1 | 77.7 | 89.9
O=C1/C(=C\c2ccccn2)SC(=S)N1Nc1ncc(C(F)(F)F)cc1Cl | 151.6* | 99.0 | 100.5 | 91.4 | 104.2 | 99.9
CC(Oc1ccc(Cl)cc1)C(=O)Nc1cccc(S(=O)(=O)N2CCCC2)c1 (configuration not stated) | . | . | 93.3 | . | . | .
COc1ccccc1OCC(=O)Nc1nc(C)c(C)s1 | 107.2 | 102.3 | 102.7 | 91.4 | 94.9 | 104.1
COc1ccc(C(=O)Oc2ccc(/C=N/NC(=O)c3ccccc3OC)cc2[N+](=O)[O-])cc1 | 117.4 | 195.4* | -5.1* | 99.9 | 105.1 | 102.2
Cc1ccc(NC(=S)N/N=C2/CCCCc3ccccc32)cc1 | 104.6 | 102.3 | 96.7 | 96.5 | 98.0 | 97.3
C[n+]1ccc(CC2C(=[N+]([O-])[O-])C=Nc3ncnn32)cc1 (configuration not stated) | . | . | 100.3 | . | . | .
Cn1c(=O)[nH]c(=O)c2c1nc(N1CCCC1)n2CC(O)COc1ccccc1 (configuration not stated) | 99.2 | 108.9 | 110.0 | 107.3 | 106.7 | 100.3
O=c1c(Cl)c(O)c2cccc3c4ccccc4n1c23 | 105.2 | 96.9 | 98.9 | 95.4 | 80.2 | 96.5
CCOc1ccc(OCC)c(NC(=O)c2[nH]c(C)c(C(C)=O)c2C)c1 | 100.7 | 368.2*[may fluoresce violet] | 98.4 | ? | ? | 41.3*[may fluoresce violet]
CC(=O)C1=C(O)CC(c2ccccc2)CC1=NCCc1c(C)[nH]c2ccc(C)cc12 (configuration not stated) | 97.1 | 94.8 | -11.6* | 96.4 | 92.0 | 98.8
O=C(Nc1ccc(F)cc1)Nc1ccc(S(=O)(=O)N2CCCC2)cc1 | 97.0 | 97.8 | 107.5 | 100.2 | 97.9 | 100.7
CC(=O)NCC(=O)NC(C(=O)Nc1ccc2c(c1)OCCO2)c1ccccc1 (configuration not stated) | 100.1 | 96.3 | 94.6 | 104.8 | 103.9 | 105.9
COc1cc(C2N(Cc3ccccc3)CCN2Cc2ccccc2)ccc1OC(C)=O | 84.1 | 496.9*[may fluoresce violet] | 128.8 | ? | ? | 42.5*[may fluoresce violet]
CCn1c(CSc2nnc(-c3ccncc3)n2CCOC)nc2cc(C(=O)O)ccc21 | 102.5 | 99.2 | 101.7 | 102.1 | 102.2 | 101.1
Cn1cc(CN2CCC(C(=O)N3CCCCC3)CC2)c(-c2ccccc2F)n1 | 94.9 | 98.8 | 32.0* | 99.4 | 97.5 | 98.7
Cn1c(=O)[nH]c(=O)c2c1nc(N1CCCCC1)n2CCOc1ccccc1 | 90.5 | 218.2* | 92.4 | 26.4 | 117.9 | .
Cc1nc(C(C)NC(=O)c2cc(COc3ccc(C)c(C)c3)on2)c(C)s1 (configuration not stated) | 70.9 | 147.5 | 105.5 | ? | ? | 16.6*[may fluoresce violet]
CCSC1(SCC)N=C(N)C2(C#N)C(c3ccccc3)NC3=C(CCC3)C12C#N (configuration not stated) | 96.6 | 277.4*[may fluoresce violet] | 94.0 | 19.9 | ? | 42.1*[may fluoresce violet]
Cc1ccc(S(=O)(=O)/N=C(/Nc2ccc(O)c(C(=O)O)c2)c2ccccc2)cc1 | 100.8 | 95.7 | . | 98.7 | 81.3 | 96.6
SMILES | LAP4 TOR yeast | MEP2 TOR yeast | Pemphigus Ab inh | AGP1-GFP MLPCN | CIT2 TOR yeast | RPL19A TOR yeast
COc1ccccc1OCCCCn1c(C(C)O)nc2ccccc21 (configuration not stated) | 95.0 | 102.8 | 97.8 | 97.0 | 100.5 | 100.0
Nc1cc(N)nc(SCC(=O)N2CCc3ccccc32)n1 | 108.3 | 175.4* | 105.3 | . | 98.8 | 79.8
COc1ccc(NC(=S)NCCN2CCOCC2)cc1 | 115.7 | 419.0*[may fluoresce violet] | 105.9 | ? | ? | 18.8*[may fluoresce violet]
C/C(=N\NC(=S)NC1CCCCC1)c1ccccc1 | 103.4 | 98.4 | 82.7* | 95.5 | 97.4 | 100.4
Cc1sc(N)nc1-c1c(C)n(C)c2ccccc12 | 110.9 | 105.3 | 114.3 | 102.0 | 97.4 | 107.5
Cc1ccccc1NC(=O)N1CCNC(=O)C1CC(=O)Nc1cc(Cl)ccc1Cl (configuration not stated) | 103.1 | 109.4 | 112.5 | 118.3 | 159.0*[may fluoresce green] | 94.1
COc1ccc(/C=N\NC(=O)c2cc(O)c(O)c(O)c2)cc1COc1ccc(C(=O)OCC(C)C)cc1 | 99.4 | 107.7 | 84.3 | 88.0 | 102.9 | 96.6
CCc1c(C)c2cc(Cl)c(O)c(CN(C)C)c2oc1=O | 113.8 | 193.3* | 100.3 | 31.3 | 101.5 | 50.6
COc1ccc(C(C)=O)cc1COC(=O)c1ccc2c(c1)OCO2 | 98.9 | 102.0 | 104.0 | 96.7 | 90.6 | 97.5
CCCCNC1=C(Br)C(=O)CC(C)(C)C1 | 99.3 | 107.6 | 106.7 | 106.2 | 104.8 | 99.5
CSc1ccc(C2=C/C(=C3/SC(=S)NC3=O)c3ccccc3O2)cc1 | . | . | 80.7* | . | . | .
O=C(COc1ccc([N+](=O)[O-])cc1)Nc1ccc(S(=O)(=O)N2CCOCC2)cc1 | 96.2 | 398.7*[may fluoresce violet] | 105.5 | 24.3 | ? | 58.5
Cc1ccc(-c2cn3cccnc3n2)cc1NC(=O)c1ccc(Br)o1 | 93.2 | 94.3 | 80.8* | . | 92.8 | 94.2
Cc1cc(C(=O)COC(=O)c2ccc(F)cc2F)c(C)n1C1CC1 | 105.2 | 97.4 | 99.7 | 102.8 | 94.4 | 98.3
CC1(C)Cc2cccc(OCC(=O)Nc3ccccc3C(F)(F)F)c2O1 | 113.0 | 128.9 | 76.7* | 103.7 | 103.5 | 104.2
CC(NC(=O)/C=C/c1ccco1)c1nc2ccccc2n1Cc1ccccc1F (configuration not stated) | . | . | 81.0* | . | . | .
Cc1ccc(CCNC(=O)CN2C(=O)COc3ccccc32)cc1 | 92.8 | 101.7 | 93.4 | 100.5 | 98.6 | 95.0
CSc1cccc(NC(=O)COC(=O)C2CCN(S(=O)(=O)c3ccccc3)CC2)c1 | 100.4 | 97.4 | . | 95.4 | 94.4 | 94.4
